Test results reported in PubChem BioAssay AID488896 (Broad Institute, 2010).
The whole screen tested about 320,000 compounds, of which about 3,100 (0.97%) were called active. Only a selection was taken, and actives are over-represented in it overall. Values without a mark were called inactive.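 How the source made its calls: active means mean replicate inhibition of at least 70% and a set share of replicates each scoring 70 or more; inconclusive means meets just one of the two criteria; inactive means fails both criteria.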

These molecules were tested against Scavenger receptor class B member 1 (Mus musculus) (UniProt Q61009) (assay: mouse SR-BI DiI-HDL uptake blockers – ldlA[mSR-BI] cells, fluorescence, single point, primary screen (AID 488896;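 further: 0% = median of neutral control wells and 100% = median of positive control wells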)). Conditions: ldlA[mSR-BI] CHO cells, 3 h, at 12.5 µM, hits give high values.
Scavenger receptor class B member 1 (Mus musculus), sequence (Q61009 whole entry, looked up): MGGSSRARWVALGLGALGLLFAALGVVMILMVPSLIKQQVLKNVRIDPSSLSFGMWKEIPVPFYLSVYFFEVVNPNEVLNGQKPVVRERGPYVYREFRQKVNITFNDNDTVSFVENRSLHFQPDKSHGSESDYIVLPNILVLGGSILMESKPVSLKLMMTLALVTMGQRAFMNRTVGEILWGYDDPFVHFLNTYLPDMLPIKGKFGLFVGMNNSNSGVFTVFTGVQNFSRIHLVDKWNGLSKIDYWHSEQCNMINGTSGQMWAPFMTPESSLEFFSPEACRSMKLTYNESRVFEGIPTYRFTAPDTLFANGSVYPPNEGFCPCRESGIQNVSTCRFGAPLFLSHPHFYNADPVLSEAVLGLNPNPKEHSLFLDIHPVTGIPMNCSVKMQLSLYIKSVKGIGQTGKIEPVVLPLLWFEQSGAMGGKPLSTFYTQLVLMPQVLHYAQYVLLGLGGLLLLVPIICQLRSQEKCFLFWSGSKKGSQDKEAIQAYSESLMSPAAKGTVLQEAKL
CCCCCCCCNS(=O)(=O)CCNC1CCCCC1 was tested, and the inhibition was -5.35%.
CCN(CC)c1ccc(C(=O)N/N=C/c2ccc(N3CCOCC3)cc2)cc1 was tested, and the inhibition was 25%.
COc1ccc(/C=C2\SC(=N)N(c3ccc(F)cc3)C2=O)cc1 gave an inhibition of 13.3%.
In the case of CC(=O)Nc1ccc(NC(=O)COc2ccccc2C(=O)Nc2cccc(Cl)c2Cl)cc1, the inhibition was 63.3%.
For CCOC(=O)c1ccc(NC(=S)N2CCCC2)cc1, the inhibition was -10.4%.
In the case of CCCCN1CC(COCc2ccccc2)OCCS1(=O)=O (stereo unspecified), the inhibition was -17.3%.
For COc1cc(/C=N/NC(=O)Cc2ccccc2)cc(OC)c1OC, the inhibition was 3.39%.
Work on Cc1ccccc1OCC(=O)Nc1ccc(S(=O)(=O)N2CCOCC2)cc1 yielded an inhibition of -12.4%.
COc1ccc(C(CNC(=O)c2cccc(NS(=O)(=O)c3ccc(C)c(F)c3)c2)N2CCCC2)cc1 (stereo unspecified) was tested, and the inhibition was -24.5%.
C[n+]1cccc(C(=O)O)c1 showed an inhibition of -14.9%.
Molecule c1ccc(CCc2ccccn2)cc1 has an inhibition of -7.77%.
For Cc1ncc(CO)c(/C=N/NC(=O)c2cccc(S(=O)(=O)N3CCCC3)c2)c1O, the inhibition was 84.8% (active).
O=C(CCCCCCCC(=O)N1CCCCC1)N1CCCCC1 gave an inhibition of -7.35%.
Work on CCN(CC(=O)Nc1c(F)cccc1F)C(=O)Cc1cccs1 yielded an inhibition of 9.34%.
CCOc1ccc(-n2c(O)c(/C=N/Nc3nnc(C)c(=O)[nH]3)c3ccccc3c2=O)cc1 was tested, and the inhibition was 108% (active).
COc1ccc(CNC2CCCCC2)cc1 showed an inhibition of -32.1%.
With Cc1c(NS(=O)(=O)c2cccc(C(=O)Nc3ccc(SC(F)F)cc3)c2)c(=O)n(-c2ccccc2)n1C the inhibition was 10.9%.
In the case of COc1ccc(C(=O)Nc2nc(-c3ccc(OC)cc3)c(-c3ccc([N+](=O)[O-])cc3)s2)cc1, the inhibition was 32.2%.
Molecule COc1ccccc1NC(=O)c1ccc(C)s1 has an inhibition of 18%.
With CCCN(CC(=O)Nc1ccccc1C)C(=O)c1ccc(OCC(=O)N2CCOCC2)c(OCC)c1 the inhibition was 13.8%.
With Cc1cccc(-c2nc(Nc3ccc(O)cc3)c3ccccc3n2)c1 the inhibition was 74.9% (active).
Molecule O=C(Nc1ccc(S(=O)(=O)Nc2nccs2)cc1)c1cccc(S(=O)(=O)N2CCOCC2)c1 has an inhibition of -0.76%.
COc1cccc(C(=O)NCCS(=O)(=O)NCC2CCCO2)c1 (stereo unspecified) gave an inhibition of -26.7%.
N#Cc1c(NC(=O)c2ccc(N3CCOCC3)c([N+](=O)[O-])c2)sc2c1CCCC2 was tested, and the inhibition was 83.7% (active).
CCC(C(=O)OCC(=O)Nc1ccc(C(=O)Nc2ccc(OC)cc2)cc1)c1ccccc1 (stereo unspecified) was tested, and the inhibition was 79.1% (active).
Molecule COCCN(C(=O)C(C)N1C(=O)c2ccccc2C1=O)c1c(N)n(CC(C)C)c(=O)[nH]c1=O (stereo unspecified) has an inhibition of -16.4%.
